Compound activity: PubChem, National Center for Advancing Translational Sciences (NCATS)
Shown is part of a subset that was picked to be rich in hits.
Pf Dd2 growth: qHTS Primary assay for Inhibitors of Plasmodium falciparum Dd2 growth in vitro; P. falciparum Dd2 growth, SYBR Green, 72 h; Potency, µM (series often up to 28.9 µM), without a hit: at the top dose activity, negative = inhibition, actives largely listed as inhibitors; 120,000 tested, 4.3% active; active = well fitted inhibition curve with a large enough effect;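 also: plate controls were DMSO vehicle for no effect and reference drug for full effect; nearly all actives have a fitted effect of over 65% in size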
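Infected erythrocytes (Dd2, 0.3% parasitemia, 2.5% hematocrit final) are added to compound in RPMI-1640/Albumax II medium, grown 72 h at 37C in low oxygen, then lysed with saponin/Triton-X containing SYBR Green and read by fluorescence.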
Starred values were filed as active, the others as inactive; i = inactive; ! = not confirmed by another sample; [ ] = remark or other dose. Potency is read from the fitted curve at half-maximal effect.

SMILES	Pf Dd2 growth
Cc1cc2c(n1-c1ccc(C(=O)NCC(C)c3ccccc3)cc1)CCCC2 (stereo not given)	10µM*
COc1ccc(CNC(=O)Cn2c(-c3ccc(F)cc3)nc(C)c(CCO)c2=O)cc1	-13%
COc1ccc(CN2CCCC(C)(NC(C)=O)C2)c2ccccc12 (stereo not given)	i
COc1ccc2nc(C[C@@H]3C[C@@H](C(C)C)[C@H](CNCc4ccc(NC(C)=O)cc4)C=C3C)[nH]c2c1	i
CC(C)Cc1ccc(CN2CCC3(Cc4ccccc4CNC3=O)C2)cc1 (stereo not given)	13µM*
Cc1ccc(C(=O)N2CCC3(CC2)N=C(c2cccc(Br)c2)NO3)cc1	-8%
O=C(Nc1ccc(-c2nnc3n2CCCC3)cc1)Nc1cccc(Cl)c1	-8%
Cc1ccc(NC2=C(c3ccc(C(F)(F)F)cc3)C(=O)c3ccccc32)cc1C	0.79µM*
O=C(Cc1ccsc1)N1CCC2(CC1)N=C(c1ccccc1)NO2	i
Cc1ccccc1OCC(=O)Nc1ccc2nc(SCC(=O)N(C)c3ccccc3)sc2c1	-28%
Cc1oc(-c2cccc(Oc3ccccc3)c2)nc1CN1CC[C@H](N(C)C)C1	-13%
Cc1ccc(C2=Nc3ccccc3N(CC(=O)NCc3ccc(Cl)cc3)C(=O)C2)cc1C	-14%
COc1ccc(C2C=C(c3ccc(Br)cc3)Nc3nnnn32)c(OC)c1 (stereo not given)	-30%
Cc1nc(N2CCCC2)c2c(C(=O)N3CCN(c4ccccc4)CC3)c(C)oc2n1	-16%
CN(Cc1cccc(CCN)c1)Cc1cccc2ncccc12	7.1µM*
CCCNC(=O)N1CCC2(CC1)CC(N(C(=O)c1ccccc1)C1CC1)CCO2 (stereo not given)	-6%
COCCN1CCCCCC(O)c2cc(C(=O)NCCCN3CCCc4ccccc43)ccc21 (stereo not given)	-20%
Cc1ccc(-c2noc([C@@H]3CCCN3C(=O)c3ccc(C)nc3)n2)cc1	i
COc1cc(C(=O)Nc2ccc(NC(=O)c3ccc(C(C)(C)C)cc3)cc2)cc(OC)c1OC	i
Cc1ccc(-n2ncc(C(=O)N3CCc4ccccc4C3)c2C2CCN(C(=O)OC(C)(C)C)CC2)cc1C	-2%
COc1ccc(C(=O)NC(C(=O)NCC(C)C)C2CCN(C(=O)C3CCCC3)CC2)cc1 (stereo not given)	i
Cc1ccc(S(=O)(=O)c2nnn3c2nc(NC(C)c2ccccc2)c2sccc23)cc1 (stereo not given)	10µM*
CC(C)COc1ccc(C(=O)N2CCN(CCc3ccncc3)CC2)cc1	24%
CN1CCC2(C1)CN(Cc1ccccc1)c1ccc(C(=O)NC3CCC(O)CC3)cc12 (stereo not given)	53%[44.1 µM]
CC(C)NC(=O)NC1CC2(CCN(C(=O)c3ccccc3)CC2)c2ccccc21 (stereo not given)	-22%
SMILES	Pf Dd2 growth
COc1ccc(C(=O)N2CCCCCCNC(=O)CC2)cc1F	-8%
Fc1ccc(CNC[C@H]2Cn3c(-c4ccc(F)cc4)cnc3CO2)cc1	-15%[44.1 µM]
Cc1ccccc1CC(=O)Nc1ccc2ncnc(N3CCCCC3)c2c1	i
O=C(NCCN1CCOCC1)C1CN(S(=O)(=O)c2ccccc2)CC12CCCCC2 (stereo not given)	4µM*
CCN(CC)C(=O)C[C@@H]1CCNC[C@@H]1Cc1cc(C(=O)OC)on1	30%[44.1 µM]
COc1cc(C(=O)NC2CCCN(c3cc(-c4ccc(F)cc4)[nH]n3)C2)cc(OC)c1OC (stereo not given)	i
Cc1ccc(NC(=O)Cn2c(-c3ccc(F)cc3)nc(C)c(CCO)c2=O)c(Cl)c1	i
CC(=O)N1CCN(C[C@@H]2C=C(C)[C@H](Cc3nnc(-c4cccnc4)o3)C[C@H]2C(C)C)CC1	7.9µM*
Cc1cccc(CCNC(=O)C2N(C(C)C)C(=O)C23CCCC3)c1 (stereo not given)	-18%
O=C1CCN(C(=O)C2CCCCC2)CCCC(C(=O)NCc2ccccc2)CCN1 (stereo not given)	-21%
CC(C)CNC(=O)C1Cn2cccc2C(=O)N1Cc1ccccc1 (stereo not given)	i
CCc1nc2c(c(-c3ccc(Cl)cc3)n1)CN(C(=O)C1CCCC1)CC2	i
COc1ccccc1-c1noc(-c2nnn3c2COC(c2ccc(F)cc2)C3)n1 (stereo not given)	i
Cc1cnc(C2CCC2)n1CCNS(=O)(=O)c1ccccc1	i
Cc1nc(CN2CCN(C(=O)[C@H]3CC[C@@H](N)C3)CC2)cs1	22%
COc1cc(C(=O)Nc2sc3c(c2C(N)=O)CCC(C)C3)cc(OC)c1OC (stereo not given)	7%
Cn1c(CN2CCN(c3cnccn3)CC2)nnc1C1CC(N)C1 (stereo not given)	-4%
Cc1nn(-c2ccc(C(F)(F)F)cc2)c(C)c1[C@@H]1C=C[C@@H](NC(=O)CC(C)(C)CC(=O)O)C1	i
Cc1cnc(C(=O)N2CCC(N3C[C@H](O)C[C@H]3C(=O)NC3CCCCC3)CC2)cn1	10%
COc1ccc(-c2cc(N3CCCC(NC(=O)c4cc(C)cc(C)c4)C3)n[nH]2)cc1 (stereo not given)	8.9µM*
COc1ncccc1CN1CC[C@@H]2OCC(=O)N(Cc3ccccc3)[C@H]2CC1	-3%[44.1 µM]
Cn1cc(S(=O)(=O)c2ccccc2)c(=O)c2cc(F)c(N3CCCCC3)cc21	1%
O=C(NCc1cccs1)c1nc(-c2cccnc2)c2cnccn12	11µM*
O=C(c1ccncc1)N1CC2CCC(C1)N2Cc1cccc(-c2ccsc2)c1	8%
COc1ccc(-c2nc(CSCC(=O)N3CCN(c4cc(Cl)ccc4C)CC3)c(C)o2)cc1	i
SMILES	Pf Dd2 growth
COC[C@H]1C[C@@H](NC(=O)C(C)C)[C@H](O)[C@@H]1O	36%[44.1 µM]
CCn1cc(S(=O)(=O)N2CCC3(CCCN(CC4CC4)C3=O)C2)cn1 (stereo not given)	-6%
COCCCNC(=O)N1CCCC(c2nc(-c3cnccn3)no2)CCNC(=O)CC1 (stereo not given)	i
COCCN1CCOC2(CCN([S+](=O)([O-])c3ccccc3C)CC2)C1=O	-24%[44.1 µM]
COc1ccc(-c2noc([C@@H]3Cc4nc[nH]c4CN3Cc3cccs3)n2)cc1	i
N#Cc1ccc(-c2nc(C3CC(=O)N(c4ccc(F)cc4)C3)no2)cc1 (stereo not given)	-19%
Cc1cccc(C)c1NC(=O)Cn1cccc1-c1nc(-c2ccc(F)cc2)no1	36%
Cc1ccc(C)c(N2CCN(C(=O)CCS(=O)(=O)c3cc(Br)cc4c3N(C(=O)C3CC3)CC4)CC2)c1	11µM*
Cc1cc(C)nc(NS(=O)(=O)c2ccc(NC(=O)COc3ccc(Cl)cc3C)cc2)n1	i
COc1cccc(CSc2nc3cc(C(=O)NC4CCCC4)ccc3c(=O)n2Cc2ccccc2)c1	3%
Cc1ccc(N2CCN(C(=O)c3ccc4c(c3)N(C)C3CCCCN3C4=O)CC2)cc1 (stereo not given)	3%
CC(C)(C)C(=O)N[C@H]1C[C@@H](Cc2cc(COc3ccccc3)on2)C1(C)C	-7%[44.1 µM]
C#CCNC(=O)c1nc(-c2cccnc2)c2cnccn12	i
Cn1ccc2c(C(=O)NCc3cccnc3)nc(Nc3ccccc3)cc21	-3%[44.1 µM]
Cc1ccccc1NCc1nc2ccccc2n1CCOc1ccccc1	42%[5.79 µM]
CCOc1ccc(Cl)cc1CN(C)Cc1cc2n(n1)CCCNC2	5.6µM*
